# According to ChEMBL document CHEMBL1961873, “Compounds: GSK PKIS; Assays: Nanosyn kinase panel” (2012):
# Assays:
# [1] = target: Sphingosine kinase 1 (Homo sapiens) (UniProt Q9NYA1); details: at 1 µM;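 also: mean SPHK1 inhibition value reported from the GSK PKIS kinase panel screen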
# [2] = target: T1, Sphingosine kinase 2 (Homo sapiens) (UniProt Q9NRA0); details: at 0.1 µM
# T1 sequence (whole entry): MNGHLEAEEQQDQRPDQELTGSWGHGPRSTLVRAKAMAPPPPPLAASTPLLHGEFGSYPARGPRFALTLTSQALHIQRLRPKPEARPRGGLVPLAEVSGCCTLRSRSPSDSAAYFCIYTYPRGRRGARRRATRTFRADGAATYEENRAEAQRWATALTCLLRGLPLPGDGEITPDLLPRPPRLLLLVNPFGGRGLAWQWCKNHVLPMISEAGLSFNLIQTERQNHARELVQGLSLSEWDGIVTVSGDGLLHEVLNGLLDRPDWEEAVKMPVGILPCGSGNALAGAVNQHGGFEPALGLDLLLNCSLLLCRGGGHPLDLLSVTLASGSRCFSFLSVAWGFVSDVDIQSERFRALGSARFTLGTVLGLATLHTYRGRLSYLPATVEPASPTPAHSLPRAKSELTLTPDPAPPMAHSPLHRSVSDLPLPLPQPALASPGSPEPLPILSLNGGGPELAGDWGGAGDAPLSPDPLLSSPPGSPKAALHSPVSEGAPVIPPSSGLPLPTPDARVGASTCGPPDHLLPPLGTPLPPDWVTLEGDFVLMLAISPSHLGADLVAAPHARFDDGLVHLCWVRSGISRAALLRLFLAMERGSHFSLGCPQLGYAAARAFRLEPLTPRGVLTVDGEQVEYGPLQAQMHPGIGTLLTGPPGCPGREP
# [3] = target: T1, Sphingosine kinase 2 (Homo sapiens); details: at 1 µM
# [4] = target: Casein kinase II subunit alpha (Homo sapiens) (UniProt P68400); details: at 0.1 µM
# Sequence of Casein kinase II subunit alpha (Homo sapiens) (P68400 whole entry, looked up): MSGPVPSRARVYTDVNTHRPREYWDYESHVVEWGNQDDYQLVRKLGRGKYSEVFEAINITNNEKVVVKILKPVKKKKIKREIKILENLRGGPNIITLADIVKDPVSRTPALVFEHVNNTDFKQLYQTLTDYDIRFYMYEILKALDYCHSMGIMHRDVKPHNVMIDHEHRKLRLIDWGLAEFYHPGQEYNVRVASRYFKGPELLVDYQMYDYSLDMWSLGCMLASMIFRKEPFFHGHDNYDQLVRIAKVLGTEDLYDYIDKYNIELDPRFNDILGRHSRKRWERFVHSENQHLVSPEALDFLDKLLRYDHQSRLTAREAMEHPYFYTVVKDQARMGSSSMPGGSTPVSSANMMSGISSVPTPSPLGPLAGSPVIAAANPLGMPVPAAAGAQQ
# [5] = target: Casein kinase II subunit alpha (Homo sapiens) (UniProt P68400); details: at 1 µM
# [6] = target: T2, Inhibitor of nuclear factor kappa-B kinase subunit alpha (Homo sapiens) (UniProt O15111); details: at 0.1 µM
# T2 sequence (whole entry): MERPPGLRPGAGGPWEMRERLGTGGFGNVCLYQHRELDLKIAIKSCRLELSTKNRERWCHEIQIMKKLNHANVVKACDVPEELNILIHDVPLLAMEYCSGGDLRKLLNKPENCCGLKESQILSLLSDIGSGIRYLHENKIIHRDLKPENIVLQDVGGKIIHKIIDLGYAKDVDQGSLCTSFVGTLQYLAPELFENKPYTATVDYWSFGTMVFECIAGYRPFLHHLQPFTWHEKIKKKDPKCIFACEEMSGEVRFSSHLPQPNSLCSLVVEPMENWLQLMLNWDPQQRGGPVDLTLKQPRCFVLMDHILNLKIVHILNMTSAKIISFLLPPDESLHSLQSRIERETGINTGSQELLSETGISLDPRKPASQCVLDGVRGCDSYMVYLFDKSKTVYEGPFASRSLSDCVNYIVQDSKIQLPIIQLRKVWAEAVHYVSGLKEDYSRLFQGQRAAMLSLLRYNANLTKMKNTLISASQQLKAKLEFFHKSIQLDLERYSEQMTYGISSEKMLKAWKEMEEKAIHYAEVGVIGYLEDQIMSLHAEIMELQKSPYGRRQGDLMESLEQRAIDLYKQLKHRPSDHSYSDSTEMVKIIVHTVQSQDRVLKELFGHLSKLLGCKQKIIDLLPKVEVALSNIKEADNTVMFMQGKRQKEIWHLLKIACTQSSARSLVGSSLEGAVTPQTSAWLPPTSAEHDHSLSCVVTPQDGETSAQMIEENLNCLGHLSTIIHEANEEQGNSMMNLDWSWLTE
# [7] = target: T2, Inhibitor of nuclear factor kappa-B kinase subunit alpha (Homo sapiens); details: at 1 µM
# [8] = target: T3, Inhibitor of nuclear factor kappa-B kinase subunit beta (Homo sapiens) (UniProt O14920); details: at 0.1 µM
# T3 sequence (whole entry): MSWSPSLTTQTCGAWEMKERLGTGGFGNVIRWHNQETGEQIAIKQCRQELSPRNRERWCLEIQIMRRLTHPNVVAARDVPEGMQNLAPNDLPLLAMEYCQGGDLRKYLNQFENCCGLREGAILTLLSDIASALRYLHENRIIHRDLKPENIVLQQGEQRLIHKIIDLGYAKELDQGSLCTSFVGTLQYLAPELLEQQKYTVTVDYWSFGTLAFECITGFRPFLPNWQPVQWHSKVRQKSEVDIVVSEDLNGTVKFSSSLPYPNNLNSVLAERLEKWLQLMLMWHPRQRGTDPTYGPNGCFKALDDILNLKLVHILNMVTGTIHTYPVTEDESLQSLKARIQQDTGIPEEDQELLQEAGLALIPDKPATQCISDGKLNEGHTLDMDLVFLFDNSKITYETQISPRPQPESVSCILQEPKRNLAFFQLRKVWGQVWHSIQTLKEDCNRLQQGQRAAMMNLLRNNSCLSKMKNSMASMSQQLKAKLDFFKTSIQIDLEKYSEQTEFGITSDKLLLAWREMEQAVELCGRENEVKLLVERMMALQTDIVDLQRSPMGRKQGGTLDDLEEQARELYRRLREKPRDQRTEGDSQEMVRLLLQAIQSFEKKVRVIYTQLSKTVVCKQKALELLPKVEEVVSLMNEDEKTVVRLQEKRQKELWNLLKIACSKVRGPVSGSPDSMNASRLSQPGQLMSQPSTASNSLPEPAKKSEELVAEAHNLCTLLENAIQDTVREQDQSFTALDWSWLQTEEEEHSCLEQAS
# [9] = target: T3, Inhibitor of nuclear factor kappa-B kinase subunit beta (Homo sapiens); details: at 1 µM
# [10] = target: T4, Inhibitor of nuclear factor kappa-B kinase subunit epsilon (Homo sapiens) (UniProt Q14164); details: at 0.1 µM
# T4 sequence (whole entry): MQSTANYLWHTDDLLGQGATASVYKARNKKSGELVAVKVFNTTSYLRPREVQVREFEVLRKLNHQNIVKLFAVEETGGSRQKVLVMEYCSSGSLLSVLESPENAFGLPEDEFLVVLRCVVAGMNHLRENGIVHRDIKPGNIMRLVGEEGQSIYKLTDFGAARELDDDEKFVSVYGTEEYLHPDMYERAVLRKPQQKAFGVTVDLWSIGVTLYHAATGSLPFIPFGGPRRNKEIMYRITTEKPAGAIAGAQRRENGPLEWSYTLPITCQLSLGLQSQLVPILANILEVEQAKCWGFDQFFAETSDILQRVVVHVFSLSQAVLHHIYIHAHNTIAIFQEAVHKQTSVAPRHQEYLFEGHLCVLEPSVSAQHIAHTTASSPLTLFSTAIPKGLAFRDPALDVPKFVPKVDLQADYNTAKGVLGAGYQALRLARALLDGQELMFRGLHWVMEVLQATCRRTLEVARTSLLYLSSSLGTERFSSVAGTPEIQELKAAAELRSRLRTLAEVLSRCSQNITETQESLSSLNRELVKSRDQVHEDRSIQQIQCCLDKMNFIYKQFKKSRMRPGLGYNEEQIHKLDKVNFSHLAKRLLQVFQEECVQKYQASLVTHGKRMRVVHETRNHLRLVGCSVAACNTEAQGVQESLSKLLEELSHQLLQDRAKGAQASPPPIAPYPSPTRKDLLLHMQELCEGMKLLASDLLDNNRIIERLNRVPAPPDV
# [11] = target: T4, Inhibitor of nuclear factor kappa-B kinase subunit epsilon (Homo sapiens); details: at 1 µM
# [12] = target: T5, Serine/threonine-protein kinase Nek1 (Homo sapiens) (UniProt Q96PY6); details: at 0.1 µM
# T5 sequence (whole entry): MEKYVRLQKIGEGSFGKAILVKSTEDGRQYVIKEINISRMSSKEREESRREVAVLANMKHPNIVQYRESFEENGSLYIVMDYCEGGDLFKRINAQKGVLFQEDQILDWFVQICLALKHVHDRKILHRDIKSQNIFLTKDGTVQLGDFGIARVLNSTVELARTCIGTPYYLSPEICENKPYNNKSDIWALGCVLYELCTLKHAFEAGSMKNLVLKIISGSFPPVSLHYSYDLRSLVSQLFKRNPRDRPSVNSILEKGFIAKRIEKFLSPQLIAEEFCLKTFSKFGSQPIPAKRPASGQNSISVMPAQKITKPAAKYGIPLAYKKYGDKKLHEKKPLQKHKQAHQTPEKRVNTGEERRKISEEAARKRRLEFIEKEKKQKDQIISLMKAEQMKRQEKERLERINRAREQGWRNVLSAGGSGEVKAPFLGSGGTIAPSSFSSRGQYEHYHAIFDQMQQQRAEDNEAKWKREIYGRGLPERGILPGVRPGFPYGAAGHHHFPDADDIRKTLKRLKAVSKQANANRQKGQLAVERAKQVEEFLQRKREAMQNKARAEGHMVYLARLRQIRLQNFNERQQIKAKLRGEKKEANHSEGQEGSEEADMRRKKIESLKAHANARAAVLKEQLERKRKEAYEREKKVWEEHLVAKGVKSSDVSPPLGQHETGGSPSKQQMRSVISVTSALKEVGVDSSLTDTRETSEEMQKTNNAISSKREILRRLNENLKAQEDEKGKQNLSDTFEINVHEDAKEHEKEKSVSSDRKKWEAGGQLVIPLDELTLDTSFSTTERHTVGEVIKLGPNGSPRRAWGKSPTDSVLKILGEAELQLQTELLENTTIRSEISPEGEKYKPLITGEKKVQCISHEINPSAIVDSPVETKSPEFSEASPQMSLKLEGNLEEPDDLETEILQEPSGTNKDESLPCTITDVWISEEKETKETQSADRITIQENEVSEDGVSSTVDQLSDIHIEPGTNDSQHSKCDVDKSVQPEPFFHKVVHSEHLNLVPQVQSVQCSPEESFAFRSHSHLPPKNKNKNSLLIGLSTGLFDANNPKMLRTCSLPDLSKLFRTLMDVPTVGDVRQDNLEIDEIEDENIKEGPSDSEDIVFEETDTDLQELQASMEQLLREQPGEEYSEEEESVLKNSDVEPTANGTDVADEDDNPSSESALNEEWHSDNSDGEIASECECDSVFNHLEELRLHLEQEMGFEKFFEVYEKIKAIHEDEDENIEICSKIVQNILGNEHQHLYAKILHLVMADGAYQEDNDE
# [13] = target: T5, Serine/threonine-protein kinase Nek1 (Homo sapiens); details: at 1 µM
# [14] = target: T6, Serine/threonine-protein kinase Nek2 (Homo sapiens) (UniProt P51955); details: at 0.1 µM
# T6 sequence (whole entry): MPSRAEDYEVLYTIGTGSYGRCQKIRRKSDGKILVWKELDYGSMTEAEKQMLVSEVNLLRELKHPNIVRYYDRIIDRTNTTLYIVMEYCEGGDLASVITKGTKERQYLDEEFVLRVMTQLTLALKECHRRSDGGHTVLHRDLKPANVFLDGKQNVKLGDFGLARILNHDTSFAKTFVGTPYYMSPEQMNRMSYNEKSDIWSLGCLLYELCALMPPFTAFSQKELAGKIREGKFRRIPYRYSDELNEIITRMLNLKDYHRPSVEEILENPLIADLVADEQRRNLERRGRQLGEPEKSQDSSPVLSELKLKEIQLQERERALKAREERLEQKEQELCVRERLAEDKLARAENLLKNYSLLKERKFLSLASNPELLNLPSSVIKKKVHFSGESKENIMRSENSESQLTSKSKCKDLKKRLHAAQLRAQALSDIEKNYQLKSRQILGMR
# [15] = target: T6, Serine/threonine-protein kinase Nek2 (Homo sapiens); details: at 1 µM
# [16] = target: Serine/threonine-protein kinase Nek6 (Homo sapiens) (UniProt Q9HC98); details: at 0.1 µM
# Sequence of Serine/threonine-protein kinase Nek6 (Homo sapiens) (Q9HC98 whole entry): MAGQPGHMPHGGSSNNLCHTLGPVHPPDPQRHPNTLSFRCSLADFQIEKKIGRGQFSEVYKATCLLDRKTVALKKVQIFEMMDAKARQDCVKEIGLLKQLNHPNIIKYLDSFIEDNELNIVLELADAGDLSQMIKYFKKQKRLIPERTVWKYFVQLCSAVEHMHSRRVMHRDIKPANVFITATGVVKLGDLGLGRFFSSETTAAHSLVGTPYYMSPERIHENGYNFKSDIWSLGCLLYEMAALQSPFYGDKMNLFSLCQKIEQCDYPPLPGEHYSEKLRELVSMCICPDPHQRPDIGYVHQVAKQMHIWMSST
# [17] = target: Serine/threonine-protein kinase Nek6 (Homo sapiens) (UniProt Q9HC98); details: at 1 µM
# [18] = target: Serine/threonine-protein kinase Nek7 (Homo sapiens) (UniProt Q8TDX7); details: at 0.1 µM
# Sequence of Serine/threonine-protein kinase Nek7 (Homo sapiens) (Q8TDX7 whole entry, looked up): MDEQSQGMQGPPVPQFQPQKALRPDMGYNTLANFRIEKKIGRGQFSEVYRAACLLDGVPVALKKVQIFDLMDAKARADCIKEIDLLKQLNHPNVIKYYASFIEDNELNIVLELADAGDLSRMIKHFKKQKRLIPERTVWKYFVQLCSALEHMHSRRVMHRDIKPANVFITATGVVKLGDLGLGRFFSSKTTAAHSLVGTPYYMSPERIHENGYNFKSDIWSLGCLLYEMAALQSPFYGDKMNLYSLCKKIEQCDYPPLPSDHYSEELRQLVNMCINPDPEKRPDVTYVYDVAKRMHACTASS
# [19] = target: Serine/threonine-protein kinase Nek7 (Homo sapiens) (UniProt Q8TDX7); details: at 1 µM
# [20] = target: T7, Serine/threonine-protein kinase Nek9 (Homo sapiens) (UniProt Q8TD19); details: at 0.1 µM;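 also: reported value is the mean percent inhibition of NEK9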
# T7 sequence (whole entry): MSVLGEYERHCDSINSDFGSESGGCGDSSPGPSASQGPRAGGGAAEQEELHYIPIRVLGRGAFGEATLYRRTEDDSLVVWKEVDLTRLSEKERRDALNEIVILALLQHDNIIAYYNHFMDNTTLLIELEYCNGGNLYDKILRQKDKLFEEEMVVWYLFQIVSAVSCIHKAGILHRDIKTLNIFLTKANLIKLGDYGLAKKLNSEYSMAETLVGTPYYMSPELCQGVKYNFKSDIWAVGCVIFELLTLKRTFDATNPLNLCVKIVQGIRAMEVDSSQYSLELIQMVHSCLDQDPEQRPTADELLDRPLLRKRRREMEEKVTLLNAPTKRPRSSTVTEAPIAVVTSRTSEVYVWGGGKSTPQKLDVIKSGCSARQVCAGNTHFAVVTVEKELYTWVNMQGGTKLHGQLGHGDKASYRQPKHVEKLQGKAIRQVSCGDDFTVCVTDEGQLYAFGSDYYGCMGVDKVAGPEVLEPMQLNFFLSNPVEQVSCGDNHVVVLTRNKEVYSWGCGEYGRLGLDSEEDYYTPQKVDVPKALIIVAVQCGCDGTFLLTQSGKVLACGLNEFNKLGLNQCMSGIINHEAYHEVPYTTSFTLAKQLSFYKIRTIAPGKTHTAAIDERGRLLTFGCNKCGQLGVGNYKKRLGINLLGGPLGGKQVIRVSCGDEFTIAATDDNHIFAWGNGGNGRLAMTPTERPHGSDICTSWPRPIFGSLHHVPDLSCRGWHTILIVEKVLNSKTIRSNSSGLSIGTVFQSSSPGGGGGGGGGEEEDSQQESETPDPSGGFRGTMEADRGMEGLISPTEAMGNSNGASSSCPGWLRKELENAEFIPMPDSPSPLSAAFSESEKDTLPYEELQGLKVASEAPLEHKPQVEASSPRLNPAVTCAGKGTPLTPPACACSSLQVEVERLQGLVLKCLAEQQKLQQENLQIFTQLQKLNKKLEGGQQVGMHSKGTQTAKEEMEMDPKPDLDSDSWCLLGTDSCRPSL
# Sequence of Sphingosine kinase 1 (Homo sapiens) (Q9NYA1 whole entry): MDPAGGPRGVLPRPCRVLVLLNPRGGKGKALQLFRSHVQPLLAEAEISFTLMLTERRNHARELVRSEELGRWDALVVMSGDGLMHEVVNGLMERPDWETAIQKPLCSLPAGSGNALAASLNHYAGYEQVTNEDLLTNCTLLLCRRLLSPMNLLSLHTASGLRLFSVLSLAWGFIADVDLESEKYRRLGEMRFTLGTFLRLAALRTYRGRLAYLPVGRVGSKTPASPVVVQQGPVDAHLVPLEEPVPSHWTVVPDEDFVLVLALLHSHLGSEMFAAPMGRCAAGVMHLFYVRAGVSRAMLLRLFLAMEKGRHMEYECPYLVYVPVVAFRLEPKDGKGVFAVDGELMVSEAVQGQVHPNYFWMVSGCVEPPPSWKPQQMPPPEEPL
SMILES,inhibition [1] [%],inhibition [2] [%],inhibition [3] [%],inhibition [4] [%],inhibition [5] [%],inhibition [6] [%],inhibition [7] [%],inhibition [8] [%],inhibition [9] [%],inhibition [10] [%],inhibition [11] [%],inhibition [12] [%],inhibition [13] [%],inhibition [14] [%],inhibition [15] [%],inhibition [16] [%],inhibition [17] [%],inhibition [18] [%],inhibition [19] [%],inhibition [20] [%]
CC1(C)CC(n2cnc(-c3ccc(F)cc3)c2-c2ccnc(N)n2)CC(C)(C)N1,10.6,3.82,-2.43,1.44,7.38,1.15,1.35,-0.17,-1.15,0.1,0.72,0.9,0.83,1.02,2.07,1.95,0.37,3.74,1.39,5.35
COC(=O)Nc1nc2ccc(Oc3ccc(NC(=O)Nc4cc(C(F)(F)F)ccc4F)cc3)cc2s1,-3.33,0.51,-0.44,-0.3,1.75,4.91,-0.96,3.58,-1.14,-0.11,-1.19,1.14,1.38,-0.09,0.69,-1.08,-4.58,1.35,0.53,-1.57
